Among the data in PubChem BioAssay AID2708 (National Center for Advancing Translational Sciences (NCATS), 2010) are Potency values, retold here.

This is one part of the list. Records with an inconclusive call do not appear. Active and inactive are the calls of the source. Calls come from the whole dose curve; as a rule, active = well fitted inhibition curve with a large enough effect; inconclusive = small, poorly fitted or top-dose-only effect; inactive = no such curve, though single readings can be large or run the other way.

This assay has as its target ATP-dependent DNA helicase Q1 (Homo sapiens) (UniProt P46063). In words: Confirmation qHTS Assay for Inhibitors of RecQ-Like Dna Helicase 1 (RECQ1). Note: nearly all actives have a fitted effect of over 45% in size. As to conditions: RECQ1 helicase DNA unwinding, fluorescence. The text has this:
Survival of cells and the faithful propagation of the genome depend on elaborate mechanisms of detecting and repairing DNA damage. Treatment of advanced cancer relies on radiation therapy or chemotherapy, which kill cancer cells by causing extensive DNA damage. It is often found, that cancer cells develop resistance to therapy through enhanced activity of DNA repair functions; this has led to an increased interest in developing drugs that interfere with DNA repair, which could sensitize cancer cells to conventional therapy.
This validation qHTS assay pertains to human RECQ1, which is important in resolving abnormal DNA structures formed during replication or homologous recombination. Shutting down the expression of RECQ1 leads to chromosomal instability and higher radiation sensitivity in cultured cells.
The validation assay was a fluorescence quenching based kinetic qHTS for RECQ1 Helicase DNA unwinding. The activity was measured as ATP-dependent separation of a 20-bp DNA duplex extended by 30-nt single-stranded tails (forked duplex). The forked DNA substrate was tagged with rhodamine fluorophore (carboxytetramethyl rhodamine, TAMRA) and BHQ-2 (Black Hole Quencher 2) dark quencher. Strand separation results in an increase in the fluorescence of TAMRA (excitation 525 nm, emission 598 nm). […]
Potency is the fitted concentration of half-maximal effect.

Chain of ATP-dependent DNA helicase Q1 (Homo sapiens) (P46063 whole entry, looked up): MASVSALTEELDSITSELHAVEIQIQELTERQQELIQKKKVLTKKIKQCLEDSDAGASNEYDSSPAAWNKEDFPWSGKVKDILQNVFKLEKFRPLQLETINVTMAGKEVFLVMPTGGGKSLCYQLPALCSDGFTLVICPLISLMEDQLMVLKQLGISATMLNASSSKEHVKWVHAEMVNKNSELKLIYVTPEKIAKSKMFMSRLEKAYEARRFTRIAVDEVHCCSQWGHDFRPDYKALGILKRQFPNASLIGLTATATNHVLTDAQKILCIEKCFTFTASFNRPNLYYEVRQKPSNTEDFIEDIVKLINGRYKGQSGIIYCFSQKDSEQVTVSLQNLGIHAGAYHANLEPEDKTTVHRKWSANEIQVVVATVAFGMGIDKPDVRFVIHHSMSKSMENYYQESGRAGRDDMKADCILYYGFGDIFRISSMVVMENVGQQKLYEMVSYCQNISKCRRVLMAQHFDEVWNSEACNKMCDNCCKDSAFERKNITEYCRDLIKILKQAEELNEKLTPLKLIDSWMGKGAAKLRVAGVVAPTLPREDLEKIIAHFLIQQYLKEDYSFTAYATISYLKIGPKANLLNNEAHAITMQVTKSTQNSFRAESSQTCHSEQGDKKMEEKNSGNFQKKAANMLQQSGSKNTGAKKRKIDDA

For the molecule `O=C(O)c1cc[c]([Sb](=[O])([OH])[OH])cc1[N+](=O)[O-]`, the Potency is 913 nM (active).
